Experimental data taken from PubChem BioAssay (Tox21).
“And” between values parts separate entries of the source, which are not always exact repeats. Identical values can stand only once. Results filed as inconclusive are left out. Entries that show only a call come without a potency. Some structures have more than one record in an assay (separate samples or runs), and their calls can disagree. The source made the active and inactive calls. Calls come from the whole dose curve; as a rule, active = well fitted curve in the direction sought with a large enough effect in the repeat runs; inconclusive = weak or mixed curves; inactive = no such curve, though single readings can be large; an effect the other way counts as inactive or inconclusive.

Tests used:
[1] = Caspase-3/7 induction in CHO-K1 cells by small molecules, qHTS cell viability counter screen (AID 1346979); note: nearly all actives have a fitted effect of over 35% in size
Summary of the method: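 Cytotoxicity counter screen: CellTiter-Fluor added to compound-treated wild-type CHO-K1 cells at 16 h (37C, 5% CO2), fluorescence measured 1 h later; same wells as caspase-3/7 measurement.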

[2] = Caspase-3/7 induction in CHO-K1 cells by small molecules, qHTS assay (AID 1346980); note: nearly all actives have a fitted effect of over 15% in size
Summary of the method: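 Wild-type cells were seeded at 1,500 per well and settled 5 hr at 37 C, 5% CO2, then exposed to DMSO-dissolved compounds for 17 hr. Caspase-Glo 3/7 reagent was added, and luminescence was read after 30min at room temperature.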

[3] = Caspase-3/7 induction in HepG2 cells by small molecules, qHTS cell viability counter screen (AID 1346981); note: nearly all actives have a fitted effect of over 30% in size
Summary of the method: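 Cell viability is measured as a cytotoxicity counter screen alongside the Caspase-Glo 3/7 readout in identical wells. Wild-type HepG2 cells are treated with test compounds for 16 hr at 37 C before CellTiter-Fluor addition and a 1-hr incubation.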

[4] = biological target: Nuclear receptor subfamily 1 group I member 2 (Homo sapiens) (UniProt O75469); assay: Human pregnane X receptor (PXR) small molecule agonists, qHTS assay (AID 1346982); note: nearly all actives have a fitted effect of over 35% in size
Summary of the method: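 Cells: HepG2 stably carrying PXR-Luc. Medium held 5% charcoal-stripped FBS. Compounds in DMSO added after 5 hr plating, incubated 24 hr, then luminescence quantified with ONE-Glo.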

[5] = biological target: Cytochrome P450 2D6 (Homo sapiens) (UniProt P10635); assay: Cytochrome P450 Family 2 Subfamily D Member 6 (CYP2D6) small molecule antagonists: luciferase reporter qHTS assay (AID 1671196); note: nearly all actives have a fitted effect of over 50% in size
Summary of the method: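 Enzyme and proluciferin substrate were first combined with test chemical for 10 min at room temperature. Adding NADPH regeneration solution started a 1 h reaction, stopped with luciferin detection reagent and read by luminescence 20 min later.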

[6] = biological target: Cytochrome P450 2C19 (Homo sapiens) (UniProt P33261); assay: Cytochrome P450 Family 2 Subfamily C Member 19 (CYP2C19) small molecule antagonists: luciferase reporter qHTS assay (AID 1671197); note: nearly all actives have a fitted effect of over 65% in size
Summary of the method: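 CYP2C19 P450-Glo, 1536-well qHTS. Cpd + enzyme/proluciferin substrate 10 min RT; + NADPH regen, 37C 1 h; stop with luciferin detection reagent, 20 min RT, luminescence (RLU). Pos ctrl ketoconazole.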

[7] = biological target: Cytochrome P450 2C9 (Homo sapiens) (UniProt P11712); assay: Cytochrome P450 Family 2 Subfamily C Member 9 (CYP2C9) small molecule antagonists: luciferase reporter qHTS assay (AID 1671198); note: nearly all actives have a fitted effect of over 50% in size
Summary of the method: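 CYP2C9 activity was measured with a P450-Glo proluciferin substrate. Enzyme–substrate mix was held with compound for 10 min at room temperature, then NADPH regeneration solution was added for 1 h at 37C. Luciferin product was read as luminescence.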

[8] = biological target: Cytochrome P450 1A2 (Homo sapiens) (UniProt P05177); assay: Cytochrome P450 Family 1 Subfamily A Member 2 (CYP1A2) small molecule antagonists: luciferase reporter qHTS assay (AID 1671199); note: nearly all actives have a fitted effect of over 50% in size
Summary of the method: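 Compounds were incubated with CYP1A2 and a luminogenic proluciferin substrate for 10 min at room temperature before the reaction was started with NADPH regeneration solution. After 1 h, detection reagent was added and light output, proportional to CYP activity, was recorded.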

[9] = biological target: Voltage-gated inwardly rectifying potassium channel KCNH2 (Homo sapiens) (UniProt Q12809); assay: Human Ether-a-go-go-Related Gene (hERG) channel small molecule antagonists: fluorescence cell-based qHTS assay (AID 1671200); note: nearly all actives have a fitted effect of over 50% in size
Summary of the method: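 Thallium flux as potassium surrogate: FluxOR II dye loaded 1 h at room temperature into hERG-expressing U2OS cells, then stimulus buffer added after 10 min. Kinetic 480 nm excitation/540 nm emission read, 2 min.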

[10] = biological target: Cytochrome P450 3A4 (Homo sapiens) (UniProt P08684); assay: Cytochrome P450 Family 3 Subfamily A Member 4 (CYP3A4) small molecule antagonists: luciferase reporter qHTS assay (AID 1671201); note: nearly all actives have a fitted effect of over 50% in size
Summary of the method: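 Recombinant human CYP3A4 converts a proluciferin substrate to luciferin over 1 h at room temperature after NADPH regeneration solution is added (compound preincubated 10 min); detection reagent stops reaction, luminescence read 20 min later as relative units.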
Potency is the fitted concentration of half-maximal effect.

Chain of Cytochrome P450 1A2 (Homo sapiens) (P05177 whole entry, looked up): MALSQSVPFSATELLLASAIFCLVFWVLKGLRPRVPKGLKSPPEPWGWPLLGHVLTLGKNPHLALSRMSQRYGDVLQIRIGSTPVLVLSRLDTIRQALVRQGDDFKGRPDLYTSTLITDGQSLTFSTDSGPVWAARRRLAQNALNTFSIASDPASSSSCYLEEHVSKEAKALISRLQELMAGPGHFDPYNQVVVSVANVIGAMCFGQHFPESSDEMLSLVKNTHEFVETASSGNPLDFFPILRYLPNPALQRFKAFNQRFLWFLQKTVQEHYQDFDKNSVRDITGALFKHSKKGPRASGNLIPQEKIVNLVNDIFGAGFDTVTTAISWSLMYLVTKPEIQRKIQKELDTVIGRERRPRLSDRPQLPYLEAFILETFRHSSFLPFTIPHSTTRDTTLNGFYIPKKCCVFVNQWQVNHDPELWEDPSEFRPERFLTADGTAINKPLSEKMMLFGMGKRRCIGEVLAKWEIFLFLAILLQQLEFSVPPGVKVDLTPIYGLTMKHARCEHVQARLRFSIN
Chain of Cytochrome P450 2C19 (Homo sapiens) (P33261 whole entry, looked up): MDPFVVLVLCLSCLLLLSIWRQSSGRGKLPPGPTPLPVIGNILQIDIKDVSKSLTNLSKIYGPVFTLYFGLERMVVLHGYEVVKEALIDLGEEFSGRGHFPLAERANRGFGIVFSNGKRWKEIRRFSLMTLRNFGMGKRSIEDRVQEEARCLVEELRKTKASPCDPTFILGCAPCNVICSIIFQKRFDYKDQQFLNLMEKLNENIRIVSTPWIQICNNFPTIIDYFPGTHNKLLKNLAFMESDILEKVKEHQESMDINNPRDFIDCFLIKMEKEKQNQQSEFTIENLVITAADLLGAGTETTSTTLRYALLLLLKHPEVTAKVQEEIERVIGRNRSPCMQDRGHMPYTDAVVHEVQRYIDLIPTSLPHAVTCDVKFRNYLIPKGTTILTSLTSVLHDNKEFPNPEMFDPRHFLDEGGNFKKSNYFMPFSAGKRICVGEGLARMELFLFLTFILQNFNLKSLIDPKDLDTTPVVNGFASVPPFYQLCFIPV
Chain of Cytochrome P450 2C9 (Homo sapiens) (P11712 whole entry, looked up): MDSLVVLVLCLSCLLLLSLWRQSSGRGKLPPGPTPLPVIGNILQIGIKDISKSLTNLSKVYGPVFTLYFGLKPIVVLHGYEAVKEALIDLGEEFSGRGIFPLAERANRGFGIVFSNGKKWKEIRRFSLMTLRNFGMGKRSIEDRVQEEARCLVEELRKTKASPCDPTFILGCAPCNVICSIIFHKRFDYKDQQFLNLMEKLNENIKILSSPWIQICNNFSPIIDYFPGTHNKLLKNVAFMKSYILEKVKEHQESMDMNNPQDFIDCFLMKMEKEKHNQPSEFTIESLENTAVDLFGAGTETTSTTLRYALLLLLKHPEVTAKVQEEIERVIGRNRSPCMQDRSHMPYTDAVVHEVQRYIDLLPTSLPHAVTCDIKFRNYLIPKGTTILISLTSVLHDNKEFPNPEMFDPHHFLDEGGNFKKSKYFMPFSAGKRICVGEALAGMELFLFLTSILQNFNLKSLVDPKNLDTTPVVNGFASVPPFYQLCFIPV
Chain of Voltage-gated inwardly rectifying potassium channel KCNH2 (Homo sapiens) (Q12809 whole entry, looked up): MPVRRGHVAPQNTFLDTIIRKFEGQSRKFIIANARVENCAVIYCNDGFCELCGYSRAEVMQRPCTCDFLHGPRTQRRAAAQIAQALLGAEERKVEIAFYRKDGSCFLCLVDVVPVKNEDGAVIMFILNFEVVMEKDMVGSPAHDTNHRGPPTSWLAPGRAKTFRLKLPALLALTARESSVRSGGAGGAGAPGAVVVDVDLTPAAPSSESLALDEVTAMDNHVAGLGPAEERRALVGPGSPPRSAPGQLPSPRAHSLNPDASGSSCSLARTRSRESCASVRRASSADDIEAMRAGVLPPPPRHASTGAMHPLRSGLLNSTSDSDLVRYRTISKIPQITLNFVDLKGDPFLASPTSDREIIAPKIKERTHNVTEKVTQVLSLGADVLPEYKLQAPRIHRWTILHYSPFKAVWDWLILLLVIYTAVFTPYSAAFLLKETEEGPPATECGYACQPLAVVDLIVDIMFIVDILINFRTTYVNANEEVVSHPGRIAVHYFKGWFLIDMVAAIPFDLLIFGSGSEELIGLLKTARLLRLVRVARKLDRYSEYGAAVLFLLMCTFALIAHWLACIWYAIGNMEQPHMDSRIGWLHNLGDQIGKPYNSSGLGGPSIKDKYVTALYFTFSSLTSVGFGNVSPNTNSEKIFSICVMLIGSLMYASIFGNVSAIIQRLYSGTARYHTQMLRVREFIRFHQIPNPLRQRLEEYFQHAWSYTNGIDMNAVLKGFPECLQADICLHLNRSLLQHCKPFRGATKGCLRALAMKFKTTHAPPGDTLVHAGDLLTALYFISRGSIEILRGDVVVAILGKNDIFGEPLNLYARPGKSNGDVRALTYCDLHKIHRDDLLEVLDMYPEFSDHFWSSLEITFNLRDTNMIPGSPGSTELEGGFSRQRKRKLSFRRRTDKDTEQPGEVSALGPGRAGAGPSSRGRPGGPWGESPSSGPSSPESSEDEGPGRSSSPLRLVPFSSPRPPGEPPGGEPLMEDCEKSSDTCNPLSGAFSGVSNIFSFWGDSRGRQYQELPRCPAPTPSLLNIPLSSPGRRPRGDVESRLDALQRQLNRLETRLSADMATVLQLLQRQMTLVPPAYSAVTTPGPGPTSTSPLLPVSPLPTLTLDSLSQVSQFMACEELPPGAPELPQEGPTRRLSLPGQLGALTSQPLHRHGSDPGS
Chain of Cytochrome P450 3A4 (Homo sapiens) (P08684 whole entry, looked up): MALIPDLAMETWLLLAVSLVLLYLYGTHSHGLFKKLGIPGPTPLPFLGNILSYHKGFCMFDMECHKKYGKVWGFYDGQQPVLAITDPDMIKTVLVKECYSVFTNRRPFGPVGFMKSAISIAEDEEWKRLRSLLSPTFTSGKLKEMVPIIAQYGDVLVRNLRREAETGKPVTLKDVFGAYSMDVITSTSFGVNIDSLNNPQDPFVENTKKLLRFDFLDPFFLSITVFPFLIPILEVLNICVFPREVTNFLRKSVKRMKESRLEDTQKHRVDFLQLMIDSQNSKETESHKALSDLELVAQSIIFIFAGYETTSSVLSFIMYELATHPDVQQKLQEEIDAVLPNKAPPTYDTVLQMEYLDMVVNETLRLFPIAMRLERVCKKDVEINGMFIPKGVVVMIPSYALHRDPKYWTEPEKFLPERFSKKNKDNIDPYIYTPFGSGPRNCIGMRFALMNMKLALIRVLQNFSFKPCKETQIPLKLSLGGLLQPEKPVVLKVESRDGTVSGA
Chain of Nuclear receptor subfamily 1 group I member 2 (Homo sapiens) (O75469 whole entry, looked up): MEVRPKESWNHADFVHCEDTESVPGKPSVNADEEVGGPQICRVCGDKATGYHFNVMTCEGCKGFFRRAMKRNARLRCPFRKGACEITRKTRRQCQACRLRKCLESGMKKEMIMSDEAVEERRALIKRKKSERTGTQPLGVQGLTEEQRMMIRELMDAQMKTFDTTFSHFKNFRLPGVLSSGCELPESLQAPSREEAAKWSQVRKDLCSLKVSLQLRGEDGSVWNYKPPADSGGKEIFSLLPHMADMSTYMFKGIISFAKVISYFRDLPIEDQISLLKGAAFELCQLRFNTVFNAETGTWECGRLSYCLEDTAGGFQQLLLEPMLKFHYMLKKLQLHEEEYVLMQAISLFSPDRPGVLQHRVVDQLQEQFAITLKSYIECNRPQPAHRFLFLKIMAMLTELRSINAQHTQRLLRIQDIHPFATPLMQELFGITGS
Chain of Cytochrome P450 2D6 (Homo sapiens) (P10635 whole entry, looked up): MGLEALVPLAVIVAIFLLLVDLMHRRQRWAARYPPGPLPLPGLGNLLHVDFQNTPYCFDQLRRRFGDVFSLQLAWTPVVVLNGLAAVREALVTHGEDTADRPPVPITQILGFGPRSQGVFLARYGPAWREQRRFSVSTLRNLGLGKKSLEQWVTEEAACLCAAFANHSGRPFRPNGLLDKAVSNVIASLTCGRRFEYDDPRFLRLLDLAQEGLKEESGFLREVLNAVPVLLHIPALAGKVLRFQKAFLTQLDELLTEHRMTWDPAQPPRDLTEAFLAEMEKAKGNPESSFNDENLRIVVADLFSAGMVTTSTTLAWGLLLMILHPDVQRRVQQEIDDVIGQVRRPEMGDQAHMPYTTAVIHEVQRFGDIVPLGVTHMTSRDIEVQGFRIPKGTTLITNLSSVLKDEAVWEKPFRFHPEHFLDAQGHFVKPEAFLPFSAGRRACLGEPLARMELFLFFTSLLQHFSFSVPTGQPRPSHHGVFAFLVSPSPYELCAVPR

Row | Compound | Potency [1] | Potency [2] | Potency [3] | Potency [4] | Potency [5] | Potency [6] | Potency [7] | Potency [8] | Potency [9] | Potency [10]
1 | c1ccc2n[nH]nc2c1 | inactive | inactive | inactive | inactive | inactive | inactive | inactive | inactive | inactive | inactive
2 | CCC(CO)(CO)COCC(CC)(CO)CO | inactive | inactive | inactive | inactive | inactive | inactive | – | inactive | inactive | inactive
3 | CCCC(=O)c1ccccc1 | inactive | inactive | inactive | inactive | 31.7 µM (active) | inactive | – | inactive | inactive | inactive
4 | O=C(O)c1cccc(C(=O)O)c1 | inactive | inactive | inactive | inactive | inactive | inactive | inactive | – | inactive | inactive
5 | CCc1ccc(C(c2ccc(CC)cc2)C(Cl)Cl)cc1 | inactive | inactive | inactive | 31.1 µM (active) and 24.3 µM (active) | inactive | 6.43 µM (active) and 3.56 µM (active) | 14.4 µM (active) and 12.6 µM (active) | 40.6 µM (active) | inactive | inactive
6 | CCN1CCCC1CNC(=O)c1cc(S(=O)(=O)CC)c(N)cc1OC (configuration not stated) | inactive | inactive | inactive | inactive | 9.77 µM (active) | inactive | inactive | inactive | – | inactive
7 | Cc1cc(Cc2cc(C)cc(C(C)(C)C)c2O)c(O)c(C(C)(C)C)c1 | 27.4 µM (active) and 54.5 µM (active) | 27.4 µM (active) and 61.1 µM (active) | 61.4 µM (active) and 61.1 µM (active) | 24.5 µM (active) and 386 nM (active) | inactive | 5.05 µM (active) and 5.03 µM (active) | – | 25.3 µM (active) | 39.1 µM (active) | 5.67 µM (active) and 8.94 µM (active)
8 | CCCCCCC(O)CCCCCCCCCCC(=O)O (configuration not stated) | inactive | inactive | inactive | inactive | inactive | inactive | – | inactive | inactive | inactive
9 | Nc1cc(S(=O)(=O)O)cc2cc(S(=O)(=O)O)cc(O)c12 | 43.1 µM (active) and 61.1 µM (active) | inactive | 54.5 µM (active) | inactive | 35.6 µM (active) | 19.9 µM (active) and 22.4 µM (active) | 39.9 µM (active) | inactive and 39.9 µM (active) | inactive | inactive
10 | CCc1cc(C(C)(C)C)c(O)c(C(C)(C)C)c1 | inactive | inactive | inactive | inactive and 34.4 µM (active) | inactive | 71.7 µM (active) and inactive | – | inactive | inactive | inactive
11 | NC(N)=Nc1nc(CSCC/C(N)=N/S(N)(=O)=O)cs1 | inactive | inactive | inactive | inactive | inactive | inactive | inactive | inactive | – | inactive
12 | COc1ccc(COC(C)=O)cc1 | inactive | inactive | inactive | inactive | inactive | 45.6 µM (active) and inactive | inactive | 28.8 µM (active) and 44.8 µM (active) | inactive | inactive
13 | BrC1CCC(Br)C(Br)CCC(Br)C(Br)CCC1Br (configuration not stated) | 48.4 µM (active) | 60.9 µM (active) | inactive | 54.3 µM (active) and 46.1 µM (active) | inactive | 1.26 µM (active) and 1.34 µM (active) | 10.7 µM (active) | inactive | 15.4 µM (active) | 1.41 µM (active) and 1.51 µM (active)
